From ChEMBL document CHEMBL3988442, “University of Dundee, Small-Polar-MMV Screening Library” (2021)
The whole screen tested about 38,000 compounds, of which about 1,200 (3.2%) showed an effect of 50% or more. The median lay at about -58%. What follows is part of a selection rich in strong results, with near analogues and random picks from the rest.

Test system: Plasmodium falciparum
Test: Calibr Malaria Delayed Death Assay SOP
Format: functional, organism-based
Design: scale not given: in the data most compounds retested in dose-response had high values
Details: concentration 4.99e-06 (unit not given; other assays of the set use mol/L)

Structure (SMILES) | Percent Effect [%]
CN(Cc1cnn(C)c1)C(=O)C1CCCN1Cc1ccccn1 (configuration not stated) | -66.14
Cc1cnc2c(c1NCc1cccs1)c(=O)n(C)c(=O)n2C | 3.342
O=C(O)c1cc(S(=O)(=O)Nc2cccc3c2OCCO3)c(Cl)cc1F | -73.09
CCC(CO)N(Cc1cccs1)C(=O)CNS(=O)(=O)c1cccs1 (configuration not stated) | -105.8
COc1ccccc1C1(CNc2nnc(C)c(C)c2C#N)CCCC1 | 56.81
O=C(O)C(F)(F)F.O=C(c1ccoc1)N1CCOC2(COCCN(CC3CC3)C2)C1 (configuration not stated) | -22.12
Cc1cnn(CCNCc2nccn2Cc2ccccc2)c1 | 81.96
COc1ccc(C)cc1NC(=O)Nc1cnc(N2CCCC2)nc1 | -31.15
CCOCC1CN(S(=O)(=O)C2CC2)Cc2ncn(CC3CC3)c21 (configuration not stated) | -12.84
CC(C)NC(=O)[C@@H]1CC[C@@H]2[C@@H](CCN2Cc2cn(C)c3ccccc23)O1.O=C(O)C(F)(F)F | 76.85
CN1CCN(c2ccc(NC(=O)c3ccoc3)c(C(F)(F)F)c2)CC1 | -45.74
Cc1nc(C2CCN(C)CC2)cc(N2CCOc3ccc(Cl)cc3C2)n1 | 69.39
O=C(NCc1cc2n(n1)CCCNC2)c1cn2cc(Cl)ccc2n1 | -49.2
COc1cccc(CN2CC(O)CN(C(=O)C(C)(C)C)CC2=O)c1OC (configuration not stated) | -124
CCOc1cccc(CNC(=O)c2cnn(CC)c2C(F)(F)F)c1 | -100.3
CC(=O)N1CCc2[nH]c(=O)ccc2C1 | -39.7
CC(=O)Nc1cccc2c1ccn2CC(=O)Nc1n[nH]c(CC(C)C)n1 | -107.2
COc1ccc(C(C)CCNC2CCN(c3ccccn3)CC2)cc1 (configuration not stated) | 67.25
Cc1cc(C(=O)N2CCn3cc(CN4CCCC4)nc3C2)no1 | -104.3
CCCc1nc(N2CCCC(CCOC)C2)c2cnn(C)c2n1 (configuration not stated) | -84.44
COc1ccc(F)cc1CN1CCCC1Cn1nc(C)nc1C (configuration not stated) | -22.72
Cc1nc2c(c(N3CCC(CN4CCCC4=O)CC3)n1)CCNCC2 | -95.59
Cn1ccnc1CN1CCC(Cn2cc(-c3ccncc3)nn2)CC1 | -74.11
Cc1nn(C)c(C)c1CN1CCNCC1 | -151.9
CCCc1nc(CN(CC)Cc2ccoc2)no1 | -101
Cc1cccc(-c2[nH]ncc2CNCC2CCN(CC(C)O)CC2)c1 (configuration not stated) | -49.15

Structure (SMILES) | Percent Effect [%]
O=C1NCC2(CCCN(Cc3ccccc3OCCO)C2)O1 (configuration not stated) | -55.51
CC1CCN(C(=O)CN(Cc2ccco2)C2CC2)CC1 | -121
Cc1cc(-n2cccn2)ccc1CN1C[C@@H](CN(C)C)[C@@H](CO)C1 | 52.18
Cc1cc(C(C)(O)CNC(=O)CCOCC(C)C)c(C)o1 (configuration not stated) | -34.27
CCN(C)C[C@@H]1CN(Cc2cccc(O)c2)C[C@@H]1CO | -20.19
Cc1nccn1CCC1CCCCN1C(=O)c1ccc2[nH]nnc2c1 (configuration not stated) | -19.01
N[C@@H]1CC[C@@H](Nc2nccc(CCC(F)(F)F)n2)C1 | -7.999
CCn1cc(C(=O)NCc2cccnc2N(C)Cc2ccccc2)cn1 | -74.6
Fc1ccc2c(c1)C1(CCNCC1)CC2OCC1CC1 (configuration not stated) | 69.13
COc1ncc(-c2cc(NC3CCCC3)nc3[nH]ccc23)c(OC)n1 | 74.29
COc1cc(C(C)NCc2scnc2C)ccc1SC(F)F (configuration not stated) | 16.99
O=C(CN1CCc2cncnc2C1)NCCOc1cccc(Cl)c1 | -29.73
CC(C)Oc1cc(N2C[C@H](C3CC3)[C@@H](N)C2)nc(N)n1 | -219.2
c1ccc(-c2cc(CN3C[C@@H]4CC[C@H](C3)N(CC3CC3)C4)on2)cc1 | 16.35
CCCC1(CNCc2ncc[nH]2)CCC1 | 24.35
COc1ccc(S(=O)(=O)NCCn2cnc(C)cc2=O)cc1C | -119.1
Cc1cc(C)n(C2CN(CC(O)c3cc(F)ccc3F)C2)n1 (configuration not stated) | 84.13
CC1CCN(Cc2ccc(CNC(=O)c3ccn(C)c(=O)c3)cc2)CC1 | -16.27
CN1CCN(c2ccc(Cl)cc2NC(=O)c2ccco2)CC1 | 41.12
COCCC(=O)N1CCC2(COCc3cnc(-c4cccnc4)nc32)C1 (configuration not stated) | -64.26
Cn1ncc2c(NC3CCCN(C(=O)C4CC4)C3)nc(C(C)(C)C)nc21 (configuration not stated) | -80.8
O=C(COCCOc1ccccc1)NC1CCN(c2ncccn2)CC1 | -10.36
CC(c1ccc(F)cc1F)N1CCN(Cc2nccn2C)CC1 (configuration not stated) | -23.71
O=C(C1CCC1)N1CCCC(c2cccc(-n3ccnc3)n2)C1 (configuration not stated) | -55.02
CNC(=O)C1(c2cnccn2)CCCN1C(=O)c1cccnc1OC (configuration not stated) | -138.6
CC(C)c1ccc(NS(=O)(=O)CC2=NC(=O)n3cccc3C2=O)cc1 | -194.3

Structure (SMILES) | Percent Effect [%]
CC(C)c1cc(NC(=O)c2ccc(C(=O)NC(C)(C)C)cc2)[nH]n1 | 62.94
Cn1nccc1C(=O)N1CCCC2(CCN(c3ccsc3)C2=O)C1 (configuration not stated) | -40.86
COc1cc2c(cc1CNC(=O)Cc1ccc(C)nc1)OC(C)C2 (configuration not stated) | -97.01
CN(Cc1ccccn1)C1CC2(CCN(Cc3ccccn3)CC2)C1.O=C(O)C(F)(F)F.O=C(O)C(F)(F)F | -38.28
CC(c1ccc(F)c(F)c1)N1CCN(Cc2nccn2C)CC1 (configuration not stated) | -18.79
CC(C)c1nn(C)c(N(C)C)c1CNCC(O)c1ccccc1F (configuration not stated) | -90.64
Cc1cccc(OCC(O)CNCc2c(C)nn(C)c2N(C)C)c1 (configuration not stated) | 22.52
CC(C)(C)c1nccc(C2(c3ccccc3Cl)CCNCC2)n1 | 75.06
COc1ccccc1CCN(C)Cc1nc(N)nc(N(C)C)n1 | 69.03
O=C(NCc1ccco1)[C@@H]1CC[C@@H]2[C@@H](CCN2Cc2ccc(F)cc2)O1.O=C(O)C(F)(F)F | 66.38
CC(C(=O)NC1CC1)S(=O)(=O)Cc1csc(-c2cccs2)n1 (configuration not stated) | -95.03
Cn1cc(C(NCCc2ccccn2)c2cccc(F)c2)cn1 (configuration not stated) | -2.846
Cc1n[nH]c(C)c1-c1cc(-c2ccc[nH]2)nc(N)c1C#N | -191.7
O=C(CN(Cc1ccco1)C1CC1)Nc1ccc(Br)cn1 | -177.6
COCCNC(=O)[C@@H]1CCO[C@@H]2CCN(Cc3cnn(C)c3)C[C@@H]21 | -0.06334
O=C(Nc1cccc(OCc2ccc(F)cc2)c1)C1COCCO1 (configuration not stated) | -50.82
CN(C)c1cc(C(=O)NCc2cccnc2-n2cncn2)ccn1 | -24.53
CC(C(=O)N1CCc2sccc2C1)N1CCCN(C2CC2)CC1 (configuration not stated) | 19.49
CN(C)c1ccc(CNC2(c3ccc(F)cc3)CCOCC2)cc1F | 25.79
Cc1nnc([C@@]23CCO[C@@H]2CCN(Cc2cccc4ccccc24)C3)o1 | -36.67
CSc1ccc(-c2nc(CN3CCC(C(N)=O)CC3)c(C)o2)cc1 | -89.92
CCOc1ccc(CN2CCNC(C(=O)NC3CC3)C2)cc1CO (configuration not stated) | -11.99
Fc1ccc(CNC2CCN(CCc3ccncc3)CC2)cc1F | 89.24
COC(=O)[C@@H]1Cc2[nH]cnc2CN1Cc1cc2ccccc2o1 | -36.16
CC(C)S(=O)(=O)CCN1CCN(C(C#N)c2ccccc2)CC1 (configuration not stated) | -69.53
Nc1ccc(C(=O)N2C[C@@H]3CC[C@H](C2)N(Cc2ccccc2)C3)cn1 | -23.45

Structure (SMILES) | Percent Effect [%]
c1cc(CNCC2CNc3ccnn3C2)cc(N2CCOCC2)n1 (configuration not stated) | -156.8
CS(=O)(=O)NCc1cnc2n1CCN(Cc1ccco1)CC2.O=C(O)C(F)(F)F | -61.12
O=C(c1cn[nH]c1)N1CCC2(CCCN(Cc3ccc(F)c(F)c3)C2)C1 (configuration not stated) | -30.22
COc1ccc(CN2C[C@@H]3OCCN(CCN(C)C)[C@@H]3C2)cc1.O=C(O)C(F)(F)F.O=C(O)C(F)(F)F.O=C(O)C(F)(F)F | 65.18
Cc1ccccc1CNc1ccccc1OCC(=O)N1CCOCC1 | 13.74
CC(O)CN1CCN(C(=O)CCOC(C)C)CC1 (configuration not stated) | -34.58
COCCOCC(=O)Nc1ccnn1-c1ccc(Cl)cc1 | -102.7
Cc1ccc(CCNC(=O)Cn2nc(C)n(Cc3ccccc3)c2=O)s1 | -1.162
O=C(O)CCC(=O)N1CCC(c2noc3cc(F)ccc23)CC1 | -92.3
NC(=O)NC(=O)CCN1CCN(c2nccs2)CC1 | -12.95
Cc1csc(NC(=O)C2CCN(Cc3cccc4c3OCCO4)CC2)n1 | -33.92
O=C(Nc1ccccc1)[C@H]1C[C@@H]2CN(C(=O)Nc3ccccc3)C[C@H]1O2 | 18.72
Cc1ccccc1C(Nc1ncnc2c1CCNC2)c1ccccc1 (configuration not stated) | 22.99
CCn1ccnc1CN1CCCC1C(=O)Nc1nccs1 (configuration not stated) | 84.6
CN1CCO[C@@H]2CN(S(=O)(=O)c3ccccc3)CC[C@@H]2C1.O=C(O)C(F)(F)F | 31.75
CN1CCCC1CCn1ccnc1-c1nc(-c2ccccc2)no1 (configuration not stated) | 57.38
COc1ccc(Cn2nnnc2SCC2CCCN(C)C2)cc1 (configuration not stated) | 58.9
CCN(CC)C(=O)N1CCN(Cc2cnc(C)nc2)[C@H]2CS(=O)(=O)C[C@H]21 | -158.8
CC(C)(C)CC(=O)Nc1cnn(-c2ccccc2S(C)(=O)=O)c1 | -5.765
CCCc1cc(CNC(=O)Cc2cc(C)no2)on1 | -176
Fc1cccc(C(NCc2ncc[nH]2)c2ccccn2)c1 (configuration not stated) | 91.42
COc1ccc(CC(=O)Nc2ccc3ncn(C)c(=O)c3c2)cc1 | -105.2
O=C(Cc1c[nH]c2ncccc12)NCC(O)c1ccsc1 (configuration not stated) | -112.4
Cc1ccc(-c2cc(C(=O)NCCCc3csc(N)n3)[nH]n2)s1 | 65.08
